Screening results from PubChem.
Compounds with a hit are over-represented: about 6.1% of the library has one in this group of screens.
D1 antag: Antagonist of Human D 1 Dopamine Receptor: qHTS. actives 3.2% (n = 360,000). activity change, negative = inhibition, % at 10 µM. D(1A) dopamine receptor (Homo sapiens), P21728. HEK293 TREx D1 cells, calcium flux, dopamine EC80; hits give low values; in the data active = activity change below about -30%
Target sequence (P21728 whole entry, looked up): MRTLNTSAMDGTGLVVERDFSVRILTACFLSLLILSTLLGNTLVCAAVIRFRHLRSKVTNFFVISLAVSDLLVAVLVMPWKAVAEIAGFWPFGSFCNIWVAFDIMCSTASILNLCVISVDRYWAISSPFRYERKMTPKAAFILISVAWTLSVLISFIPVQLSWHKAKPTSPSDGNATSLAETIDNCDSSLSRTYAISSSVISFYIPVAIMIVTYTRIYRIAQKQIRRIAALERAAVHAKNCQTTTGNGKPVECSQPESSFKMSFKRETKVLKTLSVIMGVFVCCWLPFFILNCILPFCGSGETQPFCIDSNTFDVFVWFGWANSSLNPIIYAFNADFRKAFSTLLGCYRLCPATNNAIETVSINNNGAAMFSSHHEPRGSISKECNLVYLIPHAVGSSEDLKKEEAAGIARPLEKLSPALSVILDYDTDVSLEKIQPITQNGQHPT
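Inducible Hek293 Trex D1 cells (tetracycline, overnight, 30 C). Calcium dye 30–90 min RT. Antagonist mode: EC80 dopamine added after 180 s compound read.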
D1 ag: Allosteric Agonists of the Human D1 Dopamine Receptor: qHTS; D(1A) dopamine receptor (Homo sapiens), P21728; HEK293 T-REx D1 cells, calcium flux, agonist mode; activation, % at 2 µM; actives 1% (n = 360,000); in the data active = activation above about 30%
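Tetracycline-induced HEK293 TREx D1 cells, force-coupled to calcium signalling, were dye-loaded with a no-wash calcium kit. Compound was pin-added after a 10 s baseline. Fluorescence was read kinetically at 1 cycle/s for 180 s, with calcium rises flagged as agonism.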
D1 PAM: Potentiators of Human D1 Dopamine Receptor: qHTS. D(1A) dopamine receptor (Homo sapiens), P21728. HEK293 TREx D1 cells, calcium flux, dopamine EC20 potentiation. AID 504651, 2011. actives 0.036% (n = 360,000). potentiation, % at 10 µM; in the data active = potentiation above about 30%
D3 antag: qHTS of D3 Dopamine Receptor Antagonist: qHTS. actives 2.5% (n = 360,000). max response, negative = inhibition, %. AID 652054, 2013. D(3) dopamine receptor (Homo sapiens), P35462. D3R cells, DiscoveRx beta-arrestin luminescence, antagonist mode; hits give low values; in the data active = max response below about -50%; inconclusive = no clear call, values can overlap the other calls
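Cells expressing the human receptor were seeded at 1500 cells/well, incubated overnight at 37 degrees C in 5% CO2, then exposed to library compounds with dopamine controls for 90 minutes at 37 degrees C before luminescent detection.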
D3 ag: qHTS of D3 Dopamine Receptor Agonist: qHTS. D3R DiscoveRx beta-arrestin cells, luminescence, 90 min. max activation, %. actives 0.58% (n = 410,000); in the data active = max activation above about 30%
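Agonist mode: compounds and dopamine controls were applied to plated cells for 90 min at 37 degrees C after an overnight attachment at 1500 cells/well. Luminescent read-out followed 30 - 60 minutes at room temperature with DiscoveRx detection reagent.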
Of the large screens only hits and unclear results are named; the others gave an inactive call; ! = a repeat was not active.

O=C1/C(=C\c2ccco2)SC(=S)N1Cc1ccccc1	D3 antag inconclusive
COc1ccccc1N1CCN(CCCCNC(=O)c2ccc(-c3ccc(C(C)=O)cc3)cc2)CC1	none (no result: D1 antag, D1 ag, D1 PAM, D3 antag)
CCN1CCN(c2nc3ccccn3c(=O)c2/C=C(\C#N)S(=O)(=O)c2ccccc2)CC1	D1 antag -66
COc1cccc(Nc2nc(-c3sc(C)nc3C)cs2)c1	none
O=C(O)CNCC1COc2ccccc2O1 (centres undefined)	none
CCOC(=O)C1CCCN(CCCc2ccccc2)C1 (centres undefined)	D3 antag -65
CCCn1c(=N)n(CC(=O)c2cccs2)c2ccccc21	none
C[C@]12c3[nH]c4ccc(Cl)cc4c3CCN1C(=O)[C@@H](CC(=O)NCC13CC4CC(CC(C4)C1)C3)C[C@@H]2C(=O)N1CCOCC1	D3 antag -50.1 (no result: D1 antag, D1 ag, D1 PAM)
CSc1ccc(NC(=O)NCCN2CCc3ccccc3C2)cc1	D3 antag -61.1
Cc1ccc(C)c(NC(=O)CCN2CCc3ccccc3C2)c1	D3 antag -108.4
O=C(NCc1ccc2c(c1)CCN2C(=O)c1ccccc1)Nc1cccc(C(F)(F)F)c1	D1 antag -43.0 (no result: D3 antag)
Cc1c(CC(=O)NCCc2ccc(Cl)cc2)c(=O)oc2c(C)c3occ(C(C)(C)C)c3cc12	none (no result: D3 antag)
CC(C)(C)OC(=O)N[C@H](C(=O)OC(C)(C)C)c1ccc2c(c1)OCO2	none (no result: D1 antag)
CCCN1C2CCCC1CC(NC(=O)c1ccc(F)cc1)C2 (centres undefined)	none
Cc1ccc(Cn2cnc3sc4c(c3c2=O)CCC4)c(C)c1	D1 PAM 38
O=C1NC[C@H](CCCCN2C[C@H](Cc3ccccc3)N(CCc3ccc(O)cc3)C(=O)C2=O)N(CCC2CCCCC2)C1=O	none (no result: D1 antag, D1 ag, D1 PAM)
N#Cc1nc(Nc2cccc(Cl)c2)c2ncn(C3CCCC3)c2n1	none (no result: D3 antag, D3 ag)
CCOC(=O)C(=Cc1ccc(-n2ccnc2)cc1)C(=O)OCC	D3 antag -55.6
O=c1c(Cl)c(Cl)cnn1Cc1ccccc1Cl	D3 antag inconclusive
CCCN(CCC)S(=O)(=O)c1ccc(NC(=O)c2cc(C(=O)OC)cc([N+](=O)[O-])c2)cc1	D1 antag -37.9
Cc1nn(CCC(=O)NNC(=S)NCC(C)C)c(C)c1Br	D3 antag -104 (no result: D1 antag)
COc1ccc(-c2ccc3c(N)c(C(=O)c4ccc(OC)c(OC)c4)sc3n2)cc1	D1 ag 78
O=C(NN1C(=O)/C(=C/c2cccc(O)c2)SC1=S)c1ccccc1O	none
CCN1CCN(c2nc3c(C)cccn3c(=O)c2/C=C(\C#N)S(=O)(=O)c2ccccc2)CC1	none
Cc1cccc(C)c1NC(=S)NNc1ncc(C(F)(F)F)cc1Cl	none
C/C=C(\C)CN1CCN(c2cc(C)ccc2C)CC1	D3 antag -86
CCOC(=O)C1=C(Cc2ccc(Cl)cc2)C(=O)c2ccccc2C1=O	D3 antag -76
CCN(CC)CCNC(=O)C1CCC(=O)N(c2ccc(OC)cc2)C1c1ccc(F)cc1 (centres undefined)	D3 antag -66.6
Cc1cc(O)cc2c1C(=O)/C(=C/c1ccco1)O2	D1 ag 42
CN1C(C(=O)c2ccccc2)=C(N)c2ccccc2S1(=O)=O	none
CCN1C(=O)/C(=C/c2ccc(N3CCCC3)cc2)NC1=S	D1 antag -52, D1 ag 242
CC1CCN(S(=O)(=O)c2ccc3c(c2)CCN3)CC1	none (no result: D3 antag)
Cc1ccc(C(=O)NN2C(=O)/C(=C/c3cn(C)c4ccccc34)SC2=S)cc1	D1 ag 65
CCN(C(=O)Cn1c(=O)n(CC2CCC(C(=O)NC)CC2)c(=O)c2sccc21)c1ccccc1 (centres undefined)	none (no result: D3 antag)
COc1ccc([N+](=O)[O-])cc1Nc1c2ccccc2nc2ccccc12	D1 antag -41
O=C(Nc1cccc([N+](=O)[O-])c1)Nc1cccs1	D1 antag -35
Cc1ccc(S(=O)(=O)N2CCC[C@H]2C(=O)OCc2cc(=O)oc3cc(C)ccc23)cc1	none (no result: D1 antag, D1 ag, D1 PAM)
Cc1occc1C(=O)N(C)Cc1nc(-c2ccc(Cl)cc2)no1	none
O=C(NCc1cc(Cl)cc(Cl)c1)c1ccc2sc([C@@H]3O[C@H](CO)[C@H](O)[C@H](O)[C@H]3O)nc2c1	none (no result: D1 antag, D1 ag, D1 PAM)
CCc1nnc(NC(=O)c2ccc(S(=O)(=O)N(CC(C)C)CC(C)C)cc2)o1	D3 antag -107
CC1CC(=Cc2ccc(N)cc2)C(=O)O1 (centres undefined)	none (no result: D1 antag, D1 ag, D1 PAM)
CC(C)c1ccc(NC(=O)CCNC(=O)Cn2ccc3ccccc3c2=O)cc1	none
CN(Cc1ccccc1)C(=O)c1ccc(NC(=O)Cc2ccc(NC(=O)C3CCCN(C(=O)C4CCCC4)C3)cc2)cc1 (centres undefined)	none (no result: D1 antag, D1 ag, D1 PAM)
Cc1ccc(NC(=O)c2sc3nc[nH]c(=O)c3c2C)c(C)c1	D1 antag -48
Cc1ccc(C)c(N2CCN(C(=O)C(CC(C)C)NS(=O)(=O)c3ccc4nc(C)sc4c3)CC2)c1 (centres undefined)	none (no result: D3 antag)
COc1ccc(CCN2C(=O)N(c3ccc(F)cc3)C(=O)C2CC(=O)Nc2ccccc2)cc1 (centres undefined)	none (no result: D3 antag)
COc1ccc(NC(=O)CCCC(=O)O)cc1Cl	D3 antag -50
Cc1cc(C)cc(-c2nnc(SCC(=O)c3c(N)n(C4CC4)c(=O)[nH]c3=O)o2)c1	none
CC(=O)Nc1c(C(=O)NCc2ccccc2)nnn1Cc1ccccc1	D3 antag -55.6
O=c1c(Cl)c(Cl)cnn1Cc1nnc(-c2ccc(Cl)cc2)o1	D3 antag -87
CC(=O)OC/C=C(\C)CCC=C(C)C	none
COC(=O)C[C@@H]1C=C[C@H](NC(=O)Cc2ccccn2)[C@@H](CO)O1	D3 ag 30.1 (no result: D1 antag, D1 ag, D1 PAM)
Cc1ccc2nc(N(CCCN(C)C)C(=O)c3ccc(Br)s3)sc2c1	D1 ag 41.3!, D3 antag -52.7
COc1ccc(CONS(=O)(=O)c2ccc(NC(C)=O)cc2)cc1Cl	D3 antag -106.0
CCN(CC)P(=O)(Nc1ccc(C)cc1Br)c1ccc(N(C)C)cc1NC(=O)c1ccco1 (centres undefined)	D3 antag -60
CCCCn1c(N)c(N(CCOC)C(=O)c2nn(CC)c(=O)c3ccccc23)c(=O)[nH]c1=O	none
CCN(CC)C(=O)CC(c1ccc(N(C)C)cc1)c1c(OC)cc(OC)c2ccc(=O)oc12 (centres undefined)	none
COc1ccccc1C(=O)N/C(=C\c1cn(S(=O)(=O)N(C)C)c2ccccc12)C(=O)N1CCN(C)CC1	none (no result: D1 antag, D1 ag, D1 PAM)
O=C(CN1C(=O)c2ccccc2C1=O)OCCOCCN=C1NS(=O)(=O)c2ccccc21	D3 antag inconclusive
Cc1ccc(NC(=O)Cn2c(=O)n(CCC(=O)NCCc3ccccc3)c(=O)c3ccccc32)cc1	none (no result: D3 antag)
COc1ccc(CCC(C)NCc2ccc(Cl)c(Cl)c2)cc1 (centres undefined)	D1 ag 32, D3 antag -55
